The full list was thinned out, with hits kept by preference.
ROMK primary – ROMK potassium channel modulators, primary screen, cell-based, thallium flux, MLSMR library; ATP-sensitive inward rectifier potassium channel 1 (Homo sapiens), P48048; Tet-inducible ROMK, thallium flux fluorescence; actives lie on both sides; hit rate 2% among 130,000; B-score at 10 µM;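 active = signal ratio slope over the read window, or its plate-corrected B-score, at least 3 SD from the plate mean, either direction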;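 note: B-score of the F/F0 ratio slope over 7 to 12 s after thallium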
Target sequence (P48048 whole entry, looked up): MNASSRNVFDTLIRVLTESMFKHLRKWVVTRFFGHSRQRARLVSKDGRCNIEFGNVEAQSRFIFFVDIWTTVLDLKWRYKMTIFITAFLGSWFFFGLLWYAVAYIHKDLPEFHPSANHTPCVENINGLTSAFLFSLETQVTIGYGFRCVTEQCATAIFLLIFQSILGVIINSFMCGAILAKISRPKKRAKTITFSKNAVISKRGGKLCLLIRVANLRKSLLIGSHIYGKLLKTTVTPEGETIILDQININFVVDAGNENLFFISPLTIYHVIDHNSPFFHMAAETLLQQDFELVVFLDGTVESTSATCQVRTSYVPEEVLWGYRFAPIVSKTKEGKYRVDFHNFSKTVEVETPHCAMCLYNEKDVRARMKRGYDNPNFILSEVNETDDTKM
HSV replic up – enhancers of HSV replication in host cells, fold increase, host cell viability; HSV replication augmentation in cells; maximum fold increase; hit rate 0.005% among 220,000; AID 1956, 2009; in the data active = maximum fold increase above about 1.5; inconclusive = no clear call, values can overlap the other calls; tested in PC3 cells
Ins promoter up – insulin promoter activators in MIN6 cells, imaging, high-content screening, mouse beta cells; MIN6 insulin promoter-GFP reporter; hits give high values; z-score at 5 µM; hit rate 0.3% among 190,000;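 active = z-score above 3 at 5 µM with at least 500 cells counted in the well; inconclusive = wells under 500 cells, flagged as cytotoxic or low count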
Tb hexokinase – Trypanosoma brucei hexokinase 1 inhibitors, primary screen, biochemical, G6PDH-coupled NADH absorbance, MLSCN library; hexokinase 1 [Trypanosoma brucei]; recombinant TbHK1, G6PDH-coupled NADH A340; inhibition, % at 10 µM; hit rate 0.11% among 220,000; AID 1430, 2008;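 active = inhibition of 50% or more in the single-dose primary screen; inactive = inhibition below 50%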
Insulin prom inh – inhibitors of insulin promoter-driven GFP, primary screen, imaging, TRM-6 cells (human fetal islet line), eGFP reporter, cell count. AID 1273, 2008. inhibition, % at 2 µM. reporter expression induced with tamoxifen. hit rate 0.9% among 130,000;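 active = inhibition above the mean plus 3 SD, with well images judged a real hit on visual review, cut at about 60% in these data, passing the limit was not always enough; inconclusive = inhibition over the cutoff but images rejected on review; inactive = inhibition not above the cutoff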
ROMK retest – ROMK channel modulator hit retest, confirmation, cell-based, thallium flux, duplicate, resupplied hits. fluorescence ratio; hits give low values. hit rate 54% among 3,000. shares compounds with ROMK primary. normalized thallium flux (F/F0 slope) at 10 µM;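 active = Flux at 10 µM at least 3 SD below or above vehicle control mean in one or both replicates; inconclusive = no clear call, values can overlap the other calls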
* marks the source's active call; other numbers are inactive results; i = inactive; ? = inconclusive; / = no result shown.

SMILES | ROMK primary | HSV replic up | Ins promoter up | Tb hexokinase | Insulin prom inh | ROMK retest
CC1(C)c2ccccc2N2CCC(=O)NC21/C=C/c1ccco1 (stereo not given) | -0.66 | i | -0.61 | 4 | / | /
C=CCc1ccccc1OCC(O)CN1CCN(c2ccc(C)cc2)CC1 (stereo not given) | -2.6* | i | -0.85 | 11 | / | 0.056*
Cc1ccc(C2CC(c3ccc(Cl)cc3)=NNC2=O)cc1 (stereo not given) | -2.1 | i | 0.63 | 1 | / | /
CCCCC(O)(CCCC)C(=O)NN(C(=O)OC)c1ccc(C)cc1 | / | i | -0.01 | -7 | / | /
CC(C)=CCC/C(C)=C/CCC(C)NCCN1CCNCC1 (stereo not given) | -3.3* | i | -1.1 | 13 | / | 0.054*
CCn1cc(C(=O)OCC(=O)c2cc(C)n(-c3ccc(OC(F)F)cc3)c2C)c(=O)c2ccc(C)nc21 | -3.2* | i | / | 5 | / | 0.063*
O=C(/C=C/c1ccccc1)CC(O)(c1ccccc1)C(F)(F)F (stereo not given) | -4.8* | i | 0.33 | -2 | 50 | 0.052*
O=C(OCn1ncc(Br)c(Br)c1=O)c1ccccc1Cl | -2.1 | i | 0.29 | -1 | / | /
C/C(=N\NC(=O)CCCNc1ccccc1)c1ccncc1 | 1.5 | i | 0.92 | 3 | / | /
Cc1cc(N2CCN(c3nc4ccccc4s3)CC2)n2ncnc2n1 | / | i | -2.6 | 1 | 45 | 0.064*
C/C(=N\OCC(=O)Nn1c(=O)[nH]c2ccccc2c1=O)c1ccccc1 | -0.25 | i | 0.16 | 30 | 6 | /
CC1C(=NO)C(C)C(c2ccc(N(C)C)cc2)NC1c1ccc(N(C)C)cc1 (stereo not given) | -4.4* | / | / | 6 | / | 0.067*
Oc1cc(-c2ccccc2)c2ccccc2c1 | -1.4 | i | -0.13 | 25 | -19 | /
CC1CCCCN1CCCNC(=O)c1ccc2c(=O)n(CCc3ccccc3)c(=O)[nH]c2c1 (stereo not given) | -3* | i | / | -2 | 0 | ?
N#Cc1cc(-c2ccccc2)nc(Oc2ccccc2)n1 | -0.087 | i | 0.02 | -6 | / | /
CSc1cccc(NC(=S)N(CCCN2CCCC(C)C2)Cc2cccs2)c1 (stereo not given) | -4.4* | i | -1.2 | 5 | -40 | 0.058*
CCOC(=O)CN1C(=O)CSc2ccc(S(=O)(=O)N3CCCC3)cc21 | -0.0047 | i | 0.66 | 0 | / | /
Cc1ccc(S(=O)(=O)Nc2ccc3c(c2)c2c(n3S(=O)(=O)c3ccc(C)cc3)CCCC2=O)cc1 | / | i | / | 2 | / | /
COC(=O)c1c(-c2cccc(OC)c2)csc1N | / | i | / | 6 | / | /
CC(C)c1nc(SCC(=O)Nc2c[nH]c(=O)[nH]c2=O)c2cnn(-c3ccccc3)c2n1 | 0.42* | i | -1.6 | -4 | / | 0.085
CCOc1ncccc1C(=O)N1CCN(c2cccc(C)c2C)CC1 | 7.3* | i | / | 9 | / | 0.082
Cc1cc(=O)[nH]c(SCC(=O)N2CCN(S(=O)(=O)c3ccccc3)C2)n1 | 0.19 | i | 0.24 | 0 | / | /
O=C(CNCC1(N2CCOCC2)CCCCC1)Nc1ccc(Cl)cc1 | 0.16 | i | -0.18 | 7 | / | /
Cc1ccc([C@@H]2C3COCC=C3C(C#N)=C(N)C2(C#N)C#N)o1 (stereo not given in full) | -4.5* | i | 0.04 | -12 | / | 0.046*
CCOC(=O)/C(C#N)=C(C)/C=C1\Sc2ccccc2N1CC | -1.4 | ? | 1.9 | -3 | -50 | /
O=C(Nc1ccc2c(c1)OCO2)c1ccc(Br)c(S(=O)(=O)N2CCCC2)c1 | -2.9* | i | / | -3 | -12 | 0.066*
Cc1nc(NC(=O)c2cccnc2)ccc1Br | / | i | 0.77 | -4 | -9 | 0.079
CCOC(=O)c1cn(Cc2ccccc2)nn1 | / | i | 0.35 | 5 | -21 | /
O=C(CCN1C(=O)C2C3C=CC(C3)C2C1=O)N1CCN(c2ccc([N+](=O)[O-])cc2)CC1 (stereo not given) | -2.2 | i | -0.25 | -9 | -25 | 0.088
CCCOc1ccc(C(=O)C(CN2CCCC2)c2ccccc2)cc1 (stereo not given) | -1.7 | i | -3.5 | -4 | ? | /

Compound activity (PubChem)
